Data: PubChem BioAssay AID1159580 (chemical genetic matrix, 2015)
Among all 5,500 compounds or so, about 2,000 (36%) were called active. Not shown: some 18% with an inconclusive outcome. Cut-off read from the data, not from the text of the source: active = normalized growth mostly below about 0.91 (no sharp cut-off); inconclusive = no clear call, values can overlap the other calls; inactive = mostly above about 0.92. This is one part of the list.

Assay: chemical genetic growth profiling, strain panel (AID 1159580);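 note: tested at 20 µM; growth read once vehicle control cultures reached saturation at 30 °C; 1 = growth at the plate median or of vehicle wells; lower values mean less growth of the strain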
Settings: S. cerevisiae deletion strains, growth OD
[1] = locus YDL101C, strain DUN1, stronger effect = lower value
[2] = locus YHR030C, strain SLT2, stronger effect = lower value
[3] = locus YAL013W, strain DEP1, stronger effect = lower value
[4] = locus YBR229C, strain ROT2, stronger effect = lower value
[5] = locus YCL061C, strain MRC1, stronger effect = lower value
[6] = locus YDR150W, strain NUM1, stronger effect = lower value
[7] = locus YEL061C, strain CIN8, stronger effect = lower value
[8] = locus YGR078C, strain PAC10, stronger effect = lower value
[9] = locus YGR229C, strain SMI1, stronger effect = lower value
[10] = locus YHR087W, strain rtc3, stronger effect = lower value
[11] = locus YJR043C, strain POL32, stronger effect = lower value
[12] = locus YJR075W, strain HOC1, stronger effect = lower value
[13] = locus YLR039C, strain RIC1, stronger effect = lower value
[14] = locus YLR058C, strain SHM2 (second series), stronger effect = lower value
[15] = locus YLR085C, strain ARP6, stronger effect = lower value
[16] = locus YLR262C, strain YPT6, stronger effect = lower value
[17] = locus YML094W, strain GIM5, stronger effect = lower value
[18] = locus YMR219W, strain ESC1, stronger effect = lower value
[19] = locus YMR263W, strain SAP30, stronger effect = lower value
[20] = locus YNL153C, strain GIM3, stronger effect = lower value
[21] = locus YNL298W, strain CLA4 (second series), stronger effect = lower value
[22] = locus YNL322C, strain KRE1, stronger effect = lower value
[23] = locus YNR030W, strain Alg12, stronger effect = lower value
[24] = locus YOL006C, strain TOP1, stronger effect = lower value
[25] = locus YPL055C, strain LGE1, stronger effect = lower value
[26] = locus YPL241C, strain CIN2, stronger effect = lower value
[27] = locus YPR135W, strain CTF4, stronger effect = lower value

Measured: normalized growth

CN(C)/C=C/C(=O)c1ccc(C#Cc2ccccc2)cc1
inactive: locus YAR019C, strain CDC15, stronger effect = lower value 0.982 | locus YBL105C, strain PKC1, stronger effect = lower value 0.986 | locus YBR135W, strain CKS1, stronger effect = lower value 0.967 | locus YBR136W, strain MEC1, stronger effect = lower value 0.984 | locus YBR160W, strain CDC28, stronger effect = lower value 0.97 | locus YDL017W, strain CDC7, stronger effect = lower value 0.977 | locus YDL028C, strain MPS1, stronger effect = lower value 0.98 | [1] 0.982 | locus YDL108W, strain KIN28, stronger effect = lower value 0.986 | locus YDL132W, strain cdc53, stronger effect = lower value 0.968 | locus YDL214C, strain PRR2, stronger effect = lower value 0.987 | locus YDR052C, strain DBF4, stronger effect = lower value 0.974 | locus YDR054C, strain cdc34, stronger effect = lower value 0.975 | locus YDR226W, strain ADK1, stronger effect = lower value 0.972 | locus YDR477W, strain SNF1, stronger effect = lower value 0.958 | locus YER123W, strain YCK3, stronger effect = lower value 0.955 | locus YER133W, strain GLC7, stronger effect = lower value 0.981 | locus YFL009W, strain cdc4, stronger effect = lower value 0.965 | locus YFL029C, strain CAK1, stronger effect = lower value 0.976 | locus YFR003C, strain YPI1, stronger effect = lower value 0.993 | locus YFR019W, strain FAB1, stronger effect = lower value 0.981 | locus YFR028C, strain CDC14, stronger effect = lower value 0.98 | locus YGR040W, strain KSS1, stronger effect = lower value 0.967 | locus YGR052W, strain FMP48, stronger effect = lower value 1.08 | locus YGR092W, strain DBF2, stronger effect = lower value 1.01 | [2] 0.874 | locus YHR079C, strain IRE1, stronger effect = lower value 0.99 | locus YHR082C, strain KSP1, stronger effect = lower value 1.05 | locus YHR205W, strain SCH9, stronger effect = lower value 0.987 | locus YIL147C, strain SLN1, stronger effect = lower value 0.982 | locus YJL095W, strain BCK1, stronger effect = lower value 0.935 | locus YJL128C, strain PBS2, stronger effect = lower value 0.953 | locus YJL157C, strain FAR1, stronger effect = lower value 0.989 | locus YJR016C, strain ILV3, stronger effect = lower value 0.974 | locus YJR066W, strain TOR1 (second series), stronger effect = lower value 0.934 | locus YJR066W, strain TOR1, stronger effect = lower value 0.94 | locus YKL048C, strain ELM1, stronger effect = lower value 0.979 | locus YKL067W, strain YNK1, stronger effect = lower value 0.974 | locus YKL101W, strain HSL1, stronger effect = lower value 0.986 | locus YKL193C, strain SDS22, stronger effect = lower value 0.976 | locus YKL203C, strain TOR2, stronger effect = lower value 1 | locus YLR113W, strain HOG1, stronger effect = lower value 0.972 | locus YLR133W, strain CKI1, stronger effect = lower value 0.987 | locus YLR403W, strain SFP1, stronger effect = lower value 0.97 | locus YML070W, strain DAK1, stronger effect = lower value 0.967 | locus YMR001C, strain CDC5, stronger effect = lower value 0.984 | locus YMR205C, strain PFK2 (second series), stronger effect = lower value 0.994 | locus YMR277W, strain FCP1, stronger effect = lower value 0.973 | locus YNL006W, strain LST8, stronger effect = lower value 0.962 | locus YNL020C, strain ARK1, stronger effect = lower value 0.992 | locus YNL161W, strain CBK1, stronger effect = lower value 0.965 | locus YNL183C, strain NPR1, stronger effect = lower value 0.939 | locus YNL207W, strain RIO2, stronger effect = lower value 0.985 | locus YNL222W, strain SSU72, stronger effect = lower value 0.972 | locus YNL307C, strain MCK1 (second series), stronger effect = lower value 0.994 | locus YOL078W, strain AVO1, stronger effect = lower value 0.98 | locus YOL136C, strain PFK27, stronger effect = lower value 0.976 | locus YOR061W, strain CKA2, stronger effect = lower value 0.979 | locus YOR119C, strain RIO1, stronger effect = lower value 1.04 | locus YOR231W, strain MKK1, stronger effect = lower value 0.931 | locus YOR329C, strain SCD5, stronger effect = lower value 0.98 | locus YPL031C, strain PHO85, stronger effect = lower value 0.968 | locus YPL153C, strain RAD53, stronger effect = lower value 0.939 | locus YPL204W, strain HRR25, stronger effect = lower value 0.94 | locus YPL209C, strain IPL1, stronger effect = lower value 0.981 | locus YPL256C, strain CLN2, stronger effect = lower value 0.98 | locus YPR025C, strain CCL1, stronger effect = lower value 0.977 | locus YPR106W, strain ISR1, stronger effect = lower value 0.985 | locus YPR111W, strain DBF20, stronger effect = lower value 0.97 | strain NNK1, stronger effect = lower value 0.982 | strain TSCII, stronger effect = lower value 0.969

COC(=O)c1ccc(S(=O)(=O)NCc2ccccc2)n1C
inactive: [3] 1.01 | [4] 1.03 | [5] 1.02 | [1] 1.02 | [6] 1.03 | [7] 1.06 | [8] 1.02 | [9] 1.02 | [2] 1.09 | [10] 0.995 | [11] 1.06 | [12] 1.05 | [13] 1.02 | [14] 1.03 | [15] 1.04 | [16] 1.08 | [17] 1.01 | [18] 1.01 | [19] 1.01 | locus YMR307W, strain GAS1, stronger effect = lower value 1.1 | [20] 1.05 | [21] 1.03 | [22] 1.01 | [23] 1.04 | [24] 1.07 | [25] 0.991 | [26] 1.01 | [27] 1.15

COC(=O)c1ccc(C#Cc2ccccc2)o1
active: [3] 0.9 | [4] 0.884 | [5] 0.771 | [1] 0.846 | locus YDL134C, strain PPH21, stronger effect = lower value 0.589 | [7] 0.713 | [8] 0.89 | [2] 0.323 | [10] 0.902 | locus YJL187C, strain SWE1, stronger effect = lower value 0.913 | [11] 0.822 | [12] 0.875 | locus YKL190W, strain CNB1, stronger effect = lower value 0.731 | [13] 0.55 | [15] 0.325 | [16] 0.584 | [17] 0.787 | [18] 0.88 | [19] 0.904 | [20] 0.815 | [21] 0.654 | [23] 0.793 | [24] 0.349 | [25] 0.767 | [26] 0.678 | [27] 0.457
inactive: [6] 0.834 | [9] 0.961 | [14] 0.992 | locus YNL128W, strain TEP1, stronger effect = lower value 0.927 | [22] 0.972
